Rows were chosen to be rich in hits. Some 3.5% of all compounds tested hit in one or more screens of this group.
GPR151 activ = activators of human GPR151, primary screen, cell-based, PathHunter beta-arrestin, luminescence; AID 1508602, 2020; 650,000 tested, 1% active; activation, % at 11.2 µM; PathHunter beta-arrestin GPR151 cells; G-protein coupled receptor 151 (Homo sapiens), Q8TDV0; in the data active = activation above about 4.9%
MITF inh = MITF inhibitors, primary screen, biochemical, AlphaScreen, human; AlphaScreen MITF homodimerization, bead proximity signal; inhibition, % at 2.6 µM; 650,000 tested, 0.91% active; in the data active = inhibition above about 50%
Target sequence (O75030 whole entry, looked up): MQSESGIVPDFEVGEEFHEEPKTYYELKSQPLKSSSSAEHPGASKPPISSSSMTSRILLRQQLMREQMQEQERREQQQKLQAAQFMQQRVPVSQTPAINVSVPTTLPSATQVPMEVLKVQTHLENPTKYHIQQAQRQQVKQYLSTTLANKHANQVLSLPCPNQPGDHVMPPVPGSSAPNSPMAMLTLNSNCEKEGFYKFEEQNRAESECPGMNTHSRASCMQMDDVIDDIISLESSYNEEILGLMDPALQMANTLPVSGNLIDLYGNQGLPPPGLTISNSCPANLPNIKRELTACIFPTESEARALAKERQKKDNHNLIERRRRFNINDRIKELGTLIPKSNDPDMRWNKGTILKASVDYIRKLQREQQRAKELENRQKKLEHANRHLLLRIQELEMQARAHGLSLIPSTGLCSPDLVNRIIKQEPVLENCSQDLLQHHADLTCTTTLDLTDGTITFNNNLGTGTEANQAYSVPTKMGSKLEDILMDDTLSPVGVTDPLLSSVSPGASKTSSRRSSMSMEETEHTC
TEAD-YAP inh = TEAD-YAP interaction inhibition, primary screen, TEAD-YAP interaction inhibitor project, luminescence, HEK-TIYL cells; TEAD-Gal4/YAP UAS-luciferase luminescence; 640,000 tested, 1.4% active; inhibition, % at 9.12 µM; AID 1259422, 2018; in the data active = inhibition above about 32%
FBW7 activator = FBW7 E3 ligase activators, primary screen, biochemical, AlphaScreen, human. AlphaScreen FBW7–phospho-cyclin E peptide binding, activator screen. F-box/WD repeat-containing protein 7 (Homo sapiens), Q969H0. 650,000 tested, 0.13% active. normalized activity (activation), % at 26.1 µM. AID 1259310, 2017; in the data active = normalized activity above about 1.9%;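 also: purified mutant Fbw7 with reduced substrate affinity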
A number is an active result.

How did CN1CC(=O)N2CCN(C(=O)c3cc(F)ccc3F)C[C@@H]2C1=O do in these assays?
GPR151 activ: inactive; MITF inh: inactive; TEAD-YAP inh: inactive; FBW7 activator: inactive

What do the screens show for `Cc1cc(/C=C2/NC(=O)N(c3cccc(Cl)c3)C2=O)c(C)n1C`?
GPR151 activ: inactive; MITF inh: inactive; TEAD-YAP inh: 55; FBW7 activator: inactive

What do the screens show for `N#Cc1ccsc1NC(=O)c1cccc2ccccc12`?
GPR151 activ: inactive; MITF inh: inactive; TEAD-YAP inh: 47.4; FBW7 activator: inactive

Results for COc1cccc(/C=N/NC(=O)c2cc(-c3ccc(C)cc3)n[nH]2)c1 ?
GPR151 activ: inactive; MITF inh: inactive; TEAD-YAP inh: 45; FBW7 activator: inactive

Results for Cc1ccc2ccc(C(Nc3ccccn3)c3cccc(O)c3)c(O)c2n1 (stereo unspecified) ?
GPR151 activ: inactive; MITF inh: inactive; TEAD-YAP inh: inactive; FBW7 activator: inactive

How did Cc1ccc(-c2n[nH]c(CNC(=O)c3ccncc3)n2)cc1 do in these assays?
GPR151 activ: inactive; MITF inh: inactive; TEAD-YAP inh: inactive; FBW7 activator: inactive

How did Oc1ccc(CCNc2cc(Nc3ncccn3)ncn2)cc1 do in these assays?
GPR151 activ: inactive; MITF inh: inactive; TEAD-YAP inh: 42.3; FBW7 activator: inactive

Results for Brc1ccc(-c2nc(-c3ccccn3)no2)cc1 ?
GPR151 activ: inactive; MITF inh: inactive; TEAD-YAP inh: 90; FBW7 activator: inactive

How did O=Cc1ccccc1OCc1ccc2c(c1)OCO2 do in these assays?
GPR151 activ: inactive; MITF inh: inactive; TEAD-YAP inh: inactive; FBW7 activator: inactive

Results for CC(C)NC(=O)CCCCCn1nnc2ccccc2c1=O ?
GPR151 activ: inactive; MITF inh: inactive; TEAD-YAP inh: inactive; FBW7 activator: inactive

Results for O=C(O[C@@H]1Cc2c(O)cc(O)cc2O[C@@H]1c1ccc(O)c(O)c1)c1cc(O)c(O)c(O)c1 ?
GPR151 activ: inactive; MITF inh: 83; TEAD-YAP inh: inactive; FBW7 activator: inactive

How did Cc1ccc2nc(NC(=O)CSCC(=O)O)sc2c1 do in these assays?
GPR151 activ: inactive; MITF inh: inactive; TEAD-YAP inh: 60; FBW7 activator: inactive

What do the screens show for `N#CC1=C(N)OC2=C(C(=O)CC(c3ccccc3)C2)C1c1c(Cl)cccc1[N+](=O)[O-]` (stereo unspecified)?
GPR151 activ: inactive; MITF inh: inactive; TEAD-YAP inh: 41; FBW7 activator: inactive

Results for COc1ccc(C(=O)Nc2ccccc2C(=O)NC(C)C)cc1[N+](=O)[O-] ?
GPR151 activ: inactive; MITF inh: inactive; TEAD-YAP inh: inactive; FBW7 activator: inactive

Results for COc1ccc(OC)c(C2C(C#N)=C(N)OC3=C2C(=O)CC(c2ccccc2)C3)c1 (stereo unspecified) ?
GPR151 activ: inactive; MITF inh: inactive; TEAD-YAP inh: 47; FBW7 activator: inactive

How did OCC1(Cc2cccc(Cl)c2)CCCN(Cc2ccccn2)C1 (stereo unspecified) do in these assays?
GPR151 activ: inactive; MITF inh: inactive; TEAD-YAP inh: inactive; FBW7 activator: inactive

Results for O=C(NNc1ccc([N+](=O)[O-])cc1)c1ccc(Cl)cc1 ?
GPR151 activ: inactive; MITF inh: inactive; TEAD-YAP inh: inactive; FBW7 activator: inactive

What do the screens show for `O=C(CSc1nnc2sc3ccccc3n12)c1ccc(F)cc1`?
GPR151 activ: inactive; MITF inh: inactive; TEAD-YAP inh: inactive; FBW7 activator: 2.1

Results for COc1cccc(-c2cc(C(=O)Nc3cccc(O)c3)no2)c1 ?
GPR151 activ: inactive; MITF inh: inactive; TEAD-YAP inh: 89; FBW7 activator: inactive

How did O=C(CCC(=O)c1ccc(F)cc1)OCC(=O)c1ccccc1 do in these assays?
GPR151 activ: inactive; MITF inh: inactive; TEAD-YAP inh: inactive; FBW7 activator: inactive

How did CC1CN(C(=O)CCC(=O)NCCCN2CCc3ccccc3C2)c2ccccc2O1 (stereo unspecified) do in these assays?
GPR151 activ: inactive; MITF inh: inactive; TEAD-YAP inh: inactive; FBW7 activator: inactive

Results for NC(=O)c1ccccc1Nc1cc(NC(=O)Cc2ccc(F)c(F)c2)ncc1C(F)(F)F ?
GPR151 activ: inactive; MITF inh: inactive; TEAD-YAP inh: 92; FBW7 activator: inactive

How did CCOc1ccc(/C=N/NC(=O)c2ccccc2NC(=O)c2ccc(OC)cc2)cc1 do in these assays?
GPR151 activ: inactive; MITF inh: inactive; TEAD-YAP inh: 55; FBW7 activator: inactive

Results for Cc1ccc(C(=O)N/N=C/c2c3ccccc3cc3ccccc23)cn1 ?
GPR151 activ: inactive; MITF inh: inactive; TEAD-YAP inh: inactive; FBW7 activator: inactive
